Measurements: PubChem BioAssay AID1986 (Sanford-Burnham Center for Chemical Genomics, 2009)
Screen size: about 290,000 compounds; about 890 (0.31%) were called active. No stated cut-off is given here; in the data, active means inhibition mostly above about 52% (no sharp cut-off); inactive means mostly below about 76%. What follows is part of a selection rich in actives, with near analogues and random picks from the rest.

Test: cell-free HIV fusion peptide-binding blockers – biochemical, uHTS, fluorescence dequenching, primary screen (AID 1986)
Details: 30 min, stronger effect = higher value
[1] = measured here: repeat confirmation average inhibition, at 18.6 µM

| SMILES | inhibition (at 20 µM) | inhibition [1] [%] |
| --- | --- | --- |
| COc1ccc(NC(=O)c2ccccc2NS(=O)(=O)c2ccc(C)cc2)c([N+](=O)[O-])c1 | 1.8% (inactive) |  |
| CCCCNC(=O)Nc1nnc(SCC(=O)OCC)s1 | -2.1% (inactive) |  |
| O=C(O)CC(C(=O)O)N1C(=O)/C(=C/C=C/c2ccco2)SC1=S (configuration not stated) | 65.6% (inactive) | 23.1 |
| COc1ccc2c(=O)cc(-c3ccccc3F)oc2c1 | -1.9% (inactive) |  |
| O=C1c2cccc3c(N4CCCCC4)ccc(c23)C(=O)N1c1ccc(O)cc1 | 146% (inactive) |  |
| Cc1ccc(O)c(N=Cc2cc(Cc3ccccc3)cc([N+](=O)[O-])c2O)c1 | 58% (inactive) | 14.2 |
| Cn1cccc1CC(=O)N/N=C\c1ccccc1 | -0.6% (inactive) |  |
| COC(=O)c1ccccc1NC(=O)c1ccc2c(c1)OCCCO2 | -0.4% (inactive) |  |
| CCOC(=O)C(NC(=O)CC)(Nc1ccc(S(=O)(=O)Nc2cc(C)on2)cc1)C(F)(F)F (configuration not stated) | 59.8% (active) |  |
| O=C1NC(=O)/C(=C/c2ccccc2OCc2ccccc2)S1 | 31.6% (inactive) |  |
| Cc1nn(C)cc1CNC(=O)c1cccc(F)c1 | -1.7% (inactive) |  |
| Cc1ccc(-c2nn(CCC(=O)O)cc2/C=C\C(=O)c2ccc(Br)cc2)cc1 | 48.6% (inactive) |  |
| CCOc1ccc(C(C)NC(=O)c2cccnc2OCC)cc1OCC (configuration not stated) | -0.2% (inactive) |  |
| COc1cc(/C=C2\SC(=Nc3ccccc3)NC2=O)cc(Cl)c1O | 90% (active) | 60.8 |
| CCCCCCc1cc2cc(-c3nnc(-c4ccccc4OC)o3)c(=O)oc2cc1O | 81.8% (inactive) | 45.4 |
| O=C1C=C(N2CCCCCC2)C2(CCCCC2)O1 | 0.8% (inactive) |  |
| CN(C)c1ncnc(N(C)C)c1[N+](=O)[O-] | -2.4% (inactive) |  |
| COc1cc(C(=O)NC(C)CCc2ccccc2)cc(OC)c1OC (configuration not stated) | -1.1% (inactive) |  |
| O=C(Nc1ccccc1)c1ccccc1NS(=O)(=O)c1ccc(Cl)s1 | 28.5% (inactive) |  |
| Cn1c(N=Nc2ccc(N3CCOCC3)cc2)[n+](C)c2ccccc21 | -4.1% (inactive) |  |
| CC1(C)CC(=O)C2=C(C1)N(c1ccc(F)cc1)C(=O)C2(NC(=O)c1ccccc1)C(F)(F)F (configuration not stated) | -0.9% (inactive) |  |

| SMILES | inhibition (at 20 µM) | inhibition [1] [%] |
| --- | --- | --- |
| Cc1ccc(/C=C/c2nc3sc(C(=O)O)c(C)c3c(=O)[nH]2)cc1[N+](=O)[O-] | 73% (active) |  |
| O=C1c2cccc3c(N4CCCCC4)ccc(c23)C(=O)N1c1cccc(O)c1 | 148% (inactive) |  |
| COC(=O)c1ccc(C(=O)OC)c(=O)[nH]1 | -0.4% (inactive) |  |
| O=C(CN1c2ccccc2S(=O)(=O)c2ccccc21)NCc1ccccc1 | -0.5% (inactive) |  |
| CC(C)C1Nc2ccc(C(=O)O)cc2C2C=CCC21 (configuration not stated) | 50.1% (active) |  |
| O=C(O)CCCNc1cc(N2CCC3(CC2)OCCO3)c2noc3c2c1C(=O)c1ccccc1-3 | 58.7% (active) |  |
| CC1CCCN(C2(O)C(=O)Nc3ccc(Cl)cc32)C1 (configuration not stated) | -0.9% (inactive) |  |
| Cc1ccc(C2C(C#N)=C(N)SC(N)=C2C#N)c(C)c1 | -3.6% (inactive) |  |
| COC(=O)c1ccc(=O)c2nc3/c(=C/O)c(O)cc(=O)c3[nH]c12 | 56.3% (active) |  |
| COc1ccc(-c2cc(-c3ccco3)[nH]c(=O)c2C#N)cc1 | 48.8% (inactive) |  |
| Cc1oc2cc3oc(=O)cc(C)c3cc2c1C | 1% (inactive) |  |
| CCOC(=O)/C(C#N)=C\c1ccc(N2CCN(C)CC2)cc1 | 4% (inactive) |  |
| Cn1cc(/C=C2\SC(=S)N(NC(=O)c3ccccc3Cl)C2=O)c2ccccc21 | 66.4% (active) | 117 |
| N#Cc1c(-c2ccco2)cc(-c2ccccc2)[nH]c1=O | 50.8% (inactive) | 12.4 |
| O=C(CN1CCC(Cc2ccccc2)CC1)N1CCc2ccccc2C1 | 0.8% (inactive) |  |
| Cc1cc(/C=C(/C#N)c2nc3ccccc3[nH]2)c(C)n1-c1ccccc1C(=O)O | 9.7% (inactive) |  |
| CCCN(C(=O)COc1ccc(Cl)cc1Cl)c1c(N)n(Cc2ccccc2)c(=O)[nH]c1=O | 5.9% (inactive) |  |
| N#C/C(=C/c1ccc(N2CCOCC2)o1)c1nc2ccccc2[nH]1 | 52.1% (active) |  |
| NC(=O)CC1Nc2cccc3cccc(c23)NC1=O (configuration not stated) | 57.4% (active) |  |
| COc1cccc(-c2nc(Cc3ccc(OC)c(OC)c3)no2)c1 | 2.1% (inactive) |  |
| Cc1ccc(C2C3CN(C(C)C)CC=C3C(C#N)=C(N)C2(C#N)C#N)cc1 (configuration not stated) | 87.6% (active) |  |

| SMILES | inhibition (at 20 µM) | inhibition [1] [%] |
| --- | --- | --- |
| COC(=O)C(Cc1ccccc1)NC(=O)CSc1nc(C)cc(=O)[nH]1 (configuration not stated) | -1.7% (inactive) |  |
| O=[N+]([O-])c1ccc(N2N=C(c3ccccc3)CC2c2ccccc2O)cc1 (configuration not stated) | 38.9% (inactive) |  |
| CCOc1cc(/C=C2\C(=N)N3N=C(S(=O)(=O)CC)SC3=NC2=O)ccc1OC(=O)c1ccco1 | 60.6% (active) |  |
| COc1ccc(-n2c(C)cc(/C=C3\SC(=S)NC3=O)c2C)cc1 | 32.3% (inactive) |  |
| Cc1ccc(C)c2[nH]c(=O)c(CN(Cc3cccs3)C(=S)NCc3ccco3)cc12 | 16.7% (inactive) |  |
| CC(=O)c1cc(NC(=O)c2cccc(C(F)(F)F)c2)c(=O)oc1/C=C/N(C)C | 75.6% (active) | 91.6 |
| C=CCN1C(=O)/C(=C/c2ccccc2)S/C1=N/c1nccs1 | 1.5% (inactive) |  |
| CCOC(=O)C(C)c1nc2ccccc2[nH]c1=O (configuration not stated) | -0.4% (inactive) |  |
| N#C/C(=C/c1ccc(-c2ccc(S(N)(=O)=O)cc2)o1)c1nc2ccccc2s1 | 149% (inactive) |  |
| Cc1cc(NC(=O)COC(=O)CCS(=O)(=O)c2ccc(Cl)cc2)no1 | 1.1% (inactive) |  |
| O=C1N/C(=N/NC(=O)c2cccc3ccccc23)S/C1=C\c1ccccc1OCc1ccccc1 | 80.3% (active) |  |
| CN(C)c1ccc(O)c2c1CC1CC3[C@@H](N(C)C)C(=O)C(C(N)=O)=C(O)[C@]3(O)C(=O)C1=C2O (some centres not stated) | 54% (inactive) | 4.9 |
| Cc1ccc(S(=O)(=O)Nc2ccccc2C(=O)Nc2nc(-c3ccc(F)cc3)cs2)cc1 | 65.5% (active) |  |
| CC(=C\c1ccccc1)/C=C1/SC(=S)N(CCC(=O)O)C1=O | 26.1% (inactive) |  |
| Cc1ccc(S(=O)(=O)Cc2cn3cccnc3n2)cc1 | -2.2% (inactive) |  |
| COc1ccccc1NS(=O)(=O)c1cccc(NC(=O)Nc2ccccc2)c1 | 1.4% (inactive) |  |
| O=C(NN=C1CCCC1)c1ccc(Cl)cc1 | -0.5% (inactive) |  |
| COc1ccccc1-n1c(C)nc2cc(C(=O)NCC3CCCO3)ccc21 (configuration not stated) | 0.3% (inactive) |  |
| COc1ccc(/C=C(\C#N)C(=O)c2c(C)[nH]c3ccccc23)cc1OC | -1.1% (inactive) |  |
| O=C(CCN1C(=O)/C(=C/c2ccc(Cl)cc2)SC1=S)Nc1cccc(C(=O)O)c1 | 62.4% (inactive) | 2.3 |
| CC1(C)CC(NCc2cccc([N+](=O)[O-])c2)CC(C)(C)N1 | -1.8% (inactive) |  |
